Compound activity from PubChem BioAssay.
SENP8 block-1 = inhibitors of human SENP8 protease | Q96LD8 | recombinant SENP8, Nedd8 substrate fluorescence | inhibition, % at 20 µM | 360,000 tested, 0.64% active | AID 602440; in the data active means inhibition mostly above about 40%, no sharp cut-off; inactive means mostly below about 27%
Target sequence (Q96LD8 whole entry, looked up): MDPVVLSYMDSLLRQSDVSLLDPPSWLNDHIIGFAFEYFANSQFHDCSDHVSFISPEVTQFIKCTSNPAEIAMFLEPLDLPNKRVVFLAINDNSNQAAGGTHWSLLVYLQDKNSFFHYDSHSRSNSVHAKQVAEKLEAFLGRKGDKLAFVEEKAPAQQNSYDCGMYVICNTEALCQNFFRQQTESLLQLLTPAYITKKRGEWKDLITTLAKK
SENP7 inh = blocks the human protease SENP7 | Q9BQF6 | recombinant SENP7, Z-RLRGG-aminoluciferin luminescence, 40 min | inhibition, % at 5 µM | 330,000 tested, 1.5% active | AID 434973;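 active means inhibition above about 50% at the single test dose, limit read from the data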;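 further: plate controls were DMSO with enzyme for no effect and no enzyme buffer wells for full effect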
SENP8 block-2 = SENP8 protease inhibition. Q96LD8. purified SENP8, Z-RLRGG-aminoluciferin cleavage, luminescence. inhibition, % at 10 µM. 330,000 tested, 1.2% active. AID 2540; in the data active means inhibition above about 50%
SENP6 inh = SENP6 protease inhibition; Q9GZR1; Recombinant SENP6 catalytic domain, aminoluciferin luminescence; inhibition, % at 10 µM; 330,000 tested, 1.8% active; AID 2599;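 active means inhibition above about 50% at the single tested dose, limit read from the data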;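 further: plate controls were DMSO wells with enzyme for no effect and DMSO wells lacking enzyme for full effect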
HSP90 inh = HSP90 refolding inhibition in rabbit reticulocyte lysate. luciferase refolding luminescence, 3 h. inhibition, % at 5.6 µM. 290,000 tested, 0.91% active. AID 1789;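 active means inhibition above the screen-wide mean plus 3 SD, computed separately per campaign, cut at about 16% in these data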;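 further: 0% = DMSO wells and 100% = 60 µM geldanamycin wells; inhibitors lower the luminescence because luciferase stays unfolded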
HSP90 confirm = confirmation of HSP90 inhibitors. shares compounds with HSP90 inh. 2,300 tested, 64% active. inhibition, % at 5.9 µM. rabbit reticulocyte lysate, luciferase refolding luminescence, 3 h. AID 1846; in the data active means inhibition above about 18%;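 further: 0% = vehicle wells and 100% = reference inhibitor wells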
FLuc counter = blocks native firefly luciferase in HSP90 counter-screen; purified native firefly luciferase, luminescence; shares compounds with HSP90 inh; 2,300 tested, 48% active; inhibition, % at 5.9 µM;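 active means inhibition above the mean inhibition of all tested sample wells plus 3 SD, cut at about 10% in these data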;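 further: 0% = DMSO with luciferase and 100% = wells lacking luciferase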
SENP8 confirm = confirmation of human SENP8 protease inhibitors. Recombinant SENP8, Z-RLRGG-aminoluciferin luminescence, 60 min. 6,200 tested, 40% active. inhibition, % at 12.5 µM. shares compounds with SENP7 inh. AID 488912;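 active means mean inhibition across replicates above about 50%, limit read from the data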
SENP6 confirm = confirmation of human SENP6 protease inhibitors; inhibition, % at 12.5 µM; AID 488915; recombinant SENP6, Z-RLRGG-aminoluciferin luminescence; shares compounds with SENP7 inh; 6,200 tested, 58% active
SENP7 confirm = confirmation of human SENP7 protease inhibitors; recombinant SENP7, Z-RLRGG-aminoluciferin luminescence, 40 min; inhibition, % at 12.5 µM; shares compounds with SENP7 inh; 6,200 tested, 69% active
Casp3 SENP sel = caspase-3 inhibition (SENP selectivity assay); shares compounds with SENP7 inh; inhibition, % at 12.5 µM; purified caspase-3, Z-DEVD-aminoluciferin luminescence, 60 min; AID 488918; 6,200 tested, 60% active;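 active means mean inhibition above about 50%, limit read from the data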;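 further: plate controls were enzyme with DMSO for no effect and wells without caspase-3 for full effect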
Target sequence (P42574 28-227 limits assumed): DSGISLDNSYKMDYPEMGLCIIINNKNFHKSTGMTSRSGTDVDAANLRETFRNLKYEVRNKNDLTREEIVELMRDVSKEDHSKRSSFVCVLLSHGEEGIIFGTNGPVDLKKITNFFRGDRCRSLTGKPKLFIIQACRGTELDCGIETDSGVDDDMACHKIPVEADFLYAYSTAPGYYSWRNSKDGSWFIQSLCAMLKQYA
SENP luc ctr = luminescence interference (SENP counter-screen). shares compounds with SENP7 inh. Pre-incubated SENP8/Z-RLRGG-aminoluciferin, luciferase luminescence interference. inhibition, % at 12.5 µM. 6,200 tested, 39% active. AID 488919;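 active means mean inhibition above about 50% when retested at one dose, limit read from the data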;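 further: plate controls were DMSO wells with completed reaction for no effect and substrate without enzyme for full effect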
Numbers without * were called inactive; / = no result given. Shown are actives, neighbours in structure and some others; about 2.8% of the full set was active somewhere.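 How the source made its calls, unless noted: active means mean inhibition above about 50% in the one-dose retest (limit read from the data); inactive means the rest.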

SMILES	SENP8 block-1	SENP7 inh	SENP8 block-2	SENP6 inh	HSP90 inh	HSP90 confirm	FLuc counter	SENP8 confirm	SENP6 confirm	SENP7 confirm	Casp3 SENP sel	SENP luc ctr
CCCc1ccc(-c2ccc(F)c(N)c2)nc1	-7	96*	94*	95*	53*	77*	69*	94*	97*	103*	97*	96*
CCN(CC)S(=O)(=O)c1ccc(N=NC2=C(O)CCCC2=O)cc1	19	8	4	26	-2	/	/	/	/	/	/	/
O=C(Nc1cccc(NC(=O)c2ccc3c(c2)OCO3)c1)c1ccccc1	-8	42	31	-6	-1	/	/	/	/	/	/	/
Cc1cc(C(=O)Nc2ccccn2)cs1	6	71*	49	72*	25*	16*	4	40	47	85*	85*	63*
CSc1ccc(/C=C/C(=O)Nc2ccccc2)cc1	-88	101*	95*	85*	23*	71*	67*	69*	98*	102*	97*	7
Brc1ccc(-c2nc(-c3ccccn3)no2)o1	2	89*	87*	89*	44*	60*	55*	93*	94*	101*	96*	92*
O=C(N/N=C/c1cccs1)c1n[nH]c2c1CCCC2	23	92*	84*	89*	36*	77*	71*	7	89*	100*	96*	54*
Cc1nc(-c2ccc(S(=O)(=O)N3CCN(C4c5ccccc5-c5ccccc54)CC3)s2)cs1	10	1	-2	-16	-2	/	/	/	/	/	/	/
CCCCOc1ccc(-c2ncc(C(=O)O)c(C)n2)cc1	21	88*	80*	86*	38*	63*	18*	88*	87*	98*	48	64*
Cc1ccc(-c2cnc3ccccc3n2)cc1C	-49	98*	95*	94*	29*	64*	58*	97*	100*	103*	96*	48
CCc1ccc2c(COn3nnc4ccc(S(=O)(=O)N(C)C)cc43)cc(=O)oc2c1	-14	5	-3	-10	0	/	/	/	/	/	/	/
COc1cccc(NC(=O)c2cc3ccccc3oc2=O)c1	17	100*	90*	94*	28*	64*	72*	-8	4	-3	10	5
Cc1cc(C(=O)COC(=O)c2cccnc2Cl)c(C)n1CC1CCCO1 (stereo unspecified)	9	93*	90*	90*	78*	86*	82*	95*	96*	101*	98*	80*
COc1ccc2[nH]c(C(=O)Nc3cccc(C)n3)cc2c1	-482	86*	85*	91*	23*	30*	19*	92*	92*	100*	92*	58*
Cc1cc(C#N)c(C)n1-c1cc(S(=O)(=O)N2CCOCC2)ccc1N1CCCC1	-8	3	5	1	9	/	/	/	/	/	/	/
O=c1[nH]cnc2sc3c(c12)CCCC3	3	2	-2	5	1	/	/	/	/	/	/	/
COc1cccc(NC(=O)c2ccc3c(c2)OCCO3)c1	11	97*	94*	94*	45*	55*	40*	97*	98*	102*	97*	96*
CCOc1ccc(S(=O)(=O)Nc2ccc(S(=O)(=O)N3CCCCC3)cc2)cc1	13	1	0	0	0	/	/	/	/	/	/	/
Cn1ccnc1C(=O)C1CCCN(Cc2cn[nH]c2-c2ccc(-c3ccccc3)cc2)C1 (stereo unspecified)	11	2	-5	6	2	/	/	/	/	/	/	/
O=C(Nc1nc2ccccc2[nH]1)c1ccc(OC(F)F)cc1	3	96*	89*	95*	37*	58*	53*	81*	93*	101*	95*	62*
C/C(CC(=O)Nc1cccnc1)=N\NC(=O)c1ccc([N+](=O)[O-])c(Cl)c1	-4	3	-5	-6	2	/	/	/	/	/	/	/
Cc1cc(NC2CCCC2)n2ncc(-c3ccccc3)c2n1	-314	83*	71*	77*	59*	71*	70*	80*	84*	93*	62*	32
COc1ccc(CN2CCN(CC=C(C)C)C(CCO)C2)cc1Cn1cccn1 (stereo unspecified)	2	13	-3	-14	-4	/	/	/	/	/	/	/
O=C(C1CCN(c2ncnc3c2nc2n3CCCCC2)CC1)N1CCCCC1	9	2	-3	-1	2	/	/	/	/	/	/	/
N#Cc1ccccc1Sc1ccccc1N	26	5	-3	3	2	/	/	/	/	/	/	/
SMILES	SENP8 block-1	SENP7 inh	SENP8 block-2	SENP6 inh	HSP90 inh	HSP90 confirm	FLuc counter	SENP8 confirm	SENP6 confirm	SENP7 confirm	Casp3 SENP sel	SENP luc ctr
COc1ccccc1NC(=O)C(=O)c1cn(CC(=O)N2CCOCC2)c2ccccc12	13	56*	47	52*	21*	-1	-23	9	40	17	10	2
CCOC(=O)c1c(NC(=S)N2CCN(C)CC2)sc(C)c1-c1ccccc1	-6	-5	8	2	0	/	/	/	/	/	/	/
COc1cc2c(cc1OC)CN(C1CCC(C)CC1)CC2 (stereo unspecified)	-13	3	-1	-5	-1	/	/	/	/	/	/	/
CCOC(=O)c1sc(NC(=O)Nc2ccccc2F)nc1C	-10	93*	67*	77*	37*	76*	71*	17	23	62*	62*	16
CCc1sc(C(=O)Nc2ncccc2O)cc1C	-3	66*	34	69*	22*	52*	42*	62*	59*	87*	83*	64*
COc1ccc(NC(=S)NCC2CCCO2)c(C)c1 (stereo unspecified)	12	1	3	7	2	/	/	/	/	/	/	/
COc1ccc(OC)c(N)c1	34	7	13	8	0	/	/	/	/	/	/	/
Cc1ccc(OCC(=O)Nc2ccc(N3CCCC3)cc2)cc1C	-2	9	-2	-43	3	/	/	/	/	/	/	/
Cc1cc(N2CCCCC2)n2ncc(-c3ccccc3)c2n1	-484	53*	29	50*	37*	50*	54*	36	43	75*	32	24
CC(C)(C)c1ccc(/C=C2\SC(=O)N(CCNC(=O)c3cccc(S(=O)(=O)N4CCOCC4)c3)C2=O)cc1	0	90*	82*	91*	21*	74*	70*	39	59*	74*	55*	3
